VP16 counter = Gal4-VP16 reporter inhibition counter-screen; Drosophila S2 Gal4-VP16 UAS-luciferase, luminescence, 20 h; Potency, µM (top dose mostly 53.6 µM), inactives show at the highest dose activity, negative = inhibition, most hits filed as inhibitors; hit rate 3.5% among 310,000;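 note: Gal4-VP16 expression switched on by copper sulfate through the metallothionein promoter; nearly all actives have a fitted effect of over 50% in size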
RORgamma inh = inhibitors of mouse ROR gamma transcriptional activity. P51450. Drosophila S2 Gal4-RORgamma UAS-luciferase reporter, 20 h. hit rate 5.4% among 310,000. Potency, µM (titrated, usually from 53.6 µM), for inactives: at the highest dose activity change, negative = inhibition, usual class: inhibitors; note: nearly all actives have a fitted effect of over 60% in size
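Using a luciferase readout, inhibitors were identified by reduced reporter activity in Drosophila cells coexpressing a copper-inducible Gal4–ROR gamma fusion and UAS-driven Photinus luciferase, incubated 20 hr after 700 uM copper sulfate.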
PLK1 PBD inh = blocks phosphopeptide binding to human PLK1 polo-box domain. Plk1 PBD binding of FITC phosphopeptide, fluorescence polarization. Potency, µM, inactives show max response, negative = inhibition, hits mostly inhibitors. hit rate 2.8% among 360,000; note: series mostly up to about 57 µM; nearly all actives have a fitted effect of over 65% in size
Target sequence (P53350 whole entry, looked up, the tested form may be a part): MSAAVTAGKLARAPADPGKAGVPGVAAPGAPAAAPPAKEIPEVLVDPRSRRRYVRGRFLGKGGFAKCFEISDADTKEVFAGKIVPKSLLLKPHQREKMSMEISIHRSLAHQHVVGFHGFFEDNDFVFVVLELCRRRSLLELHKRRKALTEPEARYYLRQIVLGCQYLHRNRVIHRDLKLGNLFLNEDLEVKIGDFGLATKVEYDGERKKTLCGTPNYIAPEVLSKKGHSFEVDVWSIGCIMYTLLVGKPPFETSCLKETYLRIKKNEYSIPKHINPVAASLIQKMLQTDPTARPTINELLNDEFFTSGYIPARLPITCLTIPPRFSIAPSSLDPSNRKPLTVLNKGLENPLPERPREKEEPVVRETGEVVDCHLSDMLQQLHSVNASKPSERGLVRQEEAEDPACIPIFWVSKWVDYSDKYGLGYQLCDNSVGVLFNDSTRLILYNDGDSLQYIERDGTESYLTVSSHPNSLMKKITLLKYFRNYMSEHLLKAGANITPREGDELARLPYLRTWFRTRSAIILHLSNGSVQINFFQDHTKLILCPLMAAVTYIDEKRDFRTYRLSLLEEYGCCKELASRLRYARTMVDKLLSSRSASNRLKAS
ALDH1A1 inh = ALDH1A1 (human) enzyme inhibition. P00352. Purified ALDH1A1, NADH fluorescence, propionaldehyde substrate. Potency, µM (series often up to 75.3 µM), inactives show top-dose activity, negative = inhibition, usual class: inhibitors. hit rate 7.3% among 220,000. AID 1030; active = well fitted inhibition curve with a large enough effect, not every such curve was filed as active; inconclusive = small, poorly fitted or top-dose-only effect, or another doubt; inactive = no such curve, though single readings can be large or run the other way;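 note: plate controls were no enzyme wells and a reference inhibitor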
Sfp inh = blocks B. subtilis Sfp PPTase activity | Q9F4F7 | Biochemical Sfp PPTase activity, qHTS | Potency, µM, for inactives: largest response in the series, negative = inhibition, hits mostly inhibitors | hit rate 3.5% among 310,000;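 note: the enzyme is Sfp with the accession as filed and its product quenches rhodamine fluorescence; 0% = enzyme reaction without inhibitor and -100% = no enzyme wells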
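Compounds were incubated with enzyme (final 15 nM) for 15 min at room temperature before substrate addition started the reaction. Fluorescence at 525 nm excitation, 598 nm emission was recorded immediately and after 30 minutes.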
* marks the source's active call; other numbers are inactive results; ? = inconclusive; · = no result given; ! = not active in a repeat; [ ] = another dose, or the depositor's remark. Sampled rows, rich in hits. Any-hit rate of the full collection: about 12%. Unless noted, calls come from the whole dose curve; as a rule, active = well fitted curve in the direction sought with a large enough effect; inconclusive = small, poorly fitted or top-dose-only effect, or another doubt; inactive = no such curve, though single readings can be large; an effect the other way counts as inactive or inconclusive. Unless noted, % is set by controls: 0 for no effect and ±100 for the full control effect; potency is the fitted concentration of half-maximal effect.

SMILES	VP16 counter	RORgamma inh	PLK1 PBD inh	ALDH1A1 inh	Sfp inh
COc1ccc([C@@H]2C[C@H]3[C@@H](CN2S(=O)(=O)c2ccccc2)C(=O)C[C@@H](c2ccc(C)cc2)N3S(=O)(=O)c2ccc(C)cc2)cc1	·	·	-2.9%	·	·
Cc1ccc(-n2c(SCC(=O)N3CCOCC3)nc(O)cc2=O)cc1	-5.4%	-4.1%	5.9%	·	12.2%
CC(C)C(c1nnnn1C1CCCC1)N1CCc2ccccc21 (stereo not drawn)	11.6%	4.7%	-7.1%	?	6.6%
CC(/C=C/c1ccc(N(C)C)cc1)=N\N=C(/N)SC1CC(=O)N(c2ccc(C(=O)O)cc2)C1=O (stereo not drawn)	2.24µM*	0.794µM*	-20.3%	15.8%	?
COc1ccccc1C1C(C#N)=C(N)Oc2cc(C)n(Cc3ccccn3)c(=O)c21 (stereo not drawn)	-4.1%	4.9%	-6.5%	?	50.1µM*
S=c1[nH]nc(-c2cccc(Cl)c2)n1/N=C/c1ccc(-c2ccccc2Br)o1	-8.9%	0.794µM*	-7.1%	·	-4.9%
NC(=S)NNC(=O)c1cccc(Br)c1	-28.4%	6.31µM*	·	-3.3%	16.5%
O=C(Nc1ccccc1)Nc1ccc2ocnc2c1	6.6%	-7.5%	21.2µM*	-6.9%	9.3%
O=C(c1cccc(F)c1)N1CCC2(CCN(Cc3ccccc3)CC2)CC1	2.5%	-19.5%	·	-2.0%	22.8%
CCCCN(Cc1ccco1)S(=O)(=O)c1ccc(-c2ccc(=O)[nH]n2)s1	-0.7%	21.9%	23.8µM*	·	?
CC(C)N(C)c1ncnc2c1ncn2[C@H]1CN(Cc2cccs2)C[C@@H](CO)O1	·	·	5.4%	·	·
O=c1[nH]c(=S)[nH]c2c1[C@H](CCc1cccc(Cl)c1)O[C@H](C1CC1)C2	·	·	-2.2%	·	·
CCNc1ccc(C(=O)NN=C2CCCC2)cc1[N+](=O)[O-]	-19.3%	?	-4.8%	2.24µM*	3.6%
O=C(CCC(=O)Nc1nnc(C2CCCCC2)s1)NCc1ccccc1	2.4%	-33.7%	-16.4%	·	23.8%
Cc1sc(N/N=C/c2cccnc2)nc1-c1ccccc1	-5.6%	33.2%	-9.7%	?	-99.2%
O=C(CC1Sc2ncnn2C1=O)Nc1ccc(Cl)cc1 (stereo not drawn)	?	?	-21.6%	7.94µM*	35.5µM*
O=C(NNC(=O)c1cccnc1)c1ccncc1	1.2%	6.5%	1.4%	·	10.7%
Cc1cccc(N2C(=O)CC(Sc3nc(-c4ccccc4)c4cc(Cl)ccc4n3)C2=O)c1 (stereo not drawn)	?	2.82µM*	-2.4%	?	12.7%
CSc1ncccc1C(=O)Nc1ccc2nc(C)sc2c1	1.5%	13.6%	0.8%	·	15.0%
O=C(NC(c1ccccc1)c1ccccc1)c1ccccc1	·	·	0.9%	·	·
COc1ccccc1NC(=O)Cn1c(O)c(N=NC(=O)c2ccccc2O)c2ccccc21	-8.6%	38.5%	-18.7%	1.58µM*	-55.9%
Cc1nc(NCCc2ccc(S(N)(=O)=O)cc2)c2c(C)c(C)sc2n1	10µM*	10µM*	-17.9%	-10.2%	-5.2%
CNc1cncc(-c2cnn(CC(C)C)c2)n1	·	·	-8.0%	·	·
Cc1nc(NCC2CCCO2)[nH]c(=O)c1CCC(C)C (stereo not drawn)	2.7%	25.1%	-9.8%	2.0%	20.6%
O=C(CCNC(=O)c1ccccc1Cl)Nc1cc(C(F)(F)F)ccc1Cl	-1.1%	22.3%	-24.7%	9.1%	4.0%
SMILES	VP16 counter	RORgamma inh	PLK1 PBD inh	ALDH1A1 inh	Sfp inh
CC(=O)c1ccc(NC(=O)c2ccccc2-c2ccccc2C(=O)O)cc1	0.7%	27.4%	-8.4%	·	15.5%
c1ccc(Cc2nc3ccccc3n2Cc2ccccc2)cc1	17.8µM*	?	-13.4%	-1.4%	-10.9%
CCC(C)NC(=O)CSc1nc2ccc(N3CCOCC3)cc2c(=O)n1CCc1ccccc1 (stereo not drawn)	?	7.94µM*	·	?	-14.6%
CCN(CC)S(=O)(=O)c1cc(C(=O)Nc2cc(Cl)ccc2N2CCN(C)CC2)ccc1Cl	-25.5%	?	-1.9%	1.6%	50.1µM*
Cn1c(SCC(=O)Nc2ccc3c(c2)oc2ccccc23)nnc1-c1ccccc1	-25.4%	-16.1%	-1.5%	25.1µM*	-6.0%
Fc1ccccc1/C=N/n1cc(-c2ccccc2)[nH]c1=S	8.91µM*	1.41µM*	-20.8%	·	89.1µM*
CCCCc1ccc(NC(=S)NCc2ccc(OC)cc2)cc1	?	3.98µM*	-25.9%	4.6%	4.9%
COC(=O)C1=C(C)N(Cc2ccccc2)C(=O)N[C@H]1c1ccccc1	-5.8%	5.6%	-16.5%	7.94µM*!	-0.8%
COc1ccc(-n2cc(-c3ccccc3)c3c(N4CCOCC4)ncnc32)cc1	0.0%	7.6%	-3.7%	?	-6.6%
CCOC(=O)N/N=C/c1ccc(N(CC)CC)cc1O	?	?	1.8%	0.6%	-17.0%
COc1ccc(Cl)cc1-n1c(N)c(C(N)=O)sc1=S	1.8%	-15.8%	11.9µM*	?	15.8µM*
CCn1c(NCc2ccc(OC)cc2)nc2ccccc21	6.8%	0.5%	5.6%	·	1.7%
OCCN1CCN(c2ncnc3c2ncn3[C@H]2CN(Cc3ccc(F)cc3)C[C@@H](CO)O2)CC1	·	·	-1.6%	·	·
CCOCC(=O)Nc1cc([N+](=O)[O-])ccc1OC	1.2%	0.6%	-15.6%	22.4µM*	21.0%
CC(C)CO/N=C1/[C@H]2O[C@@H]2[C@@H](O)[C@H]2[C@H]1CCn1c(=O)n(C)c(=O)n12	3.6%[10 µM]	-11.7%[10 µM]	·	-0.1%[13.5 µM]	16.6%
C#CCOCCOCCOCCNc1nc(N2CCN(C(=O)[C@H](CCC(=O)O)n3cc(C(N)CO)nn3)CC2)nc(N2CCN(C(=O)[C@H](CCC(=O)O)n3cc(C(N)CO)nn3)CC2)n1 (stereo partly drawn)	-0.9%	-10.2%	·	·	-23.5%
Cc1ccc(NC(=S)N=Nc2c(O)n(C)c3ccc(S(=O)(=O)N4CCOCC4)cc23)cc1C	3.16µM*	0.708µM*	1.7%	-10.6%	5.1%
